In PubChem BioAssay (NCATS):
Inconclusive results are not listed. Calls of active or inactive are those of the source. Calls follow the shape of the dose curve; as a rule, active = well fitted inhibition curve with a large enough effect; inconclusive = small, poorly fitted or top-dose-only effect; inactive = flat fitted curve, though single readings scatter.

Assays:
Assay in all cases: qHTS profiling for inhibitors of Plasmodium falciparum proliferation (AID 504749); also: nearly all actives have a fitted effect of over 60% in size
Settings in all cases: P. falciparum in erythrocytes, SYBR Green DNA, 72 h; series mostly up to 28.7 µM
[1] = system: CP191
Outline: (§1)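 Parasite proliferation within erythrocytes, 72 h exposure. Endpoint: SYBR Green I fluorescence after overnight lysis at room temperature. Controls: 0.29 uM artemisinin, DMSO.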

[2] = system: CP192
Outline: as §1

[3] = system: CP194
Outline: as §1

[4] = system: CP201
Outline: as §1

[5] = system: CP211
Outline: as §1

[6] = system: CP215
Outline: as §1

[7] = system: CP217
Outline: as §1

[8] = system: CP237
Outline: as §1

[9] = system: CP238
Outline: as §1

[10] = system: CP247
Outline: as §1

[11] = system: CP250
Outline: as §1

[12] = system: CP252
Outline: as §1

[13] = system: CP256
Outline: as §1

[14] = system: CP260
Outline: as §1

[15] = system: CP262
Outline: as §1

[16] = system: CP265
Outline: as §1

[17] = system: CP268
Outline: as §1

[18] = system: CP269
Outline: as §1

[19] = system: CP266
Outline: as §1

[20] = system: CP203
Outline: as §1

Measured: Potency
Potency is read from the fitted curve at half-maximal effect.

COc1cnc(NS(=O)(=O)c2ccc(N)cc2)nc1
inactive: [1] | [2] | [3] | [4] | [5] | [6] | [7] | [8] | [9] | [10] | [11] | [12] | [13] | [14] | [15] | [16] | [17] | [18]

COc1ccc2cc3[n+](cc2c1OC)CCc1cc2c(cc1-3)OCO2
active: [1] 0.891 µM | [2] 0.849 µM | [3] 2.13 µM | [4] 1.69 µM | [5] 0.757 µM | [6] 0.953 µM | [7] 1.41 µM | [8] 1.26 µM | [9] 0.891 µM | [10] 3.16 µM | [11] 1.41 µM | [12] 1.12 µM | [13] 0.282 µM | [14] 0.891 µM | [15] 0.757 µM | [16] 0.891 µM | [17] 1.35 µM | [18] 0.953 µM

S=P(N1CC1)(N1CC1)N1CC1
inactive: [1] | [2] | [3] | [4] | [5] | [6] | [7] | [8] | [9] | [10] | [11] | [12] | [13] | [14] | [15] | [16] | [19] | [17] | [18]

CCC(C)(C)c1ccc(CC(C)CN2C[C@@H](C)O[C@@H](C)C2)cc1 (some centres undefined)
inactive: [1] | [2] | [3] | [4] | [5] | [6] | [7] | [9] | [10] | [11] | [12] | [13] | [15] | [16] | [19] | [17] | [18]

COc1nc(N)nc2c1ncn2[C@@H]1O[C@H](CO)[C@@H](O)[C@@H]1O
inactive: [1] | [2] | [3] | [4] | [5] | [6] | [7] | [8] | [9] | [10] | [11] | [12] | [13] | [14] | [15] | [16] | [19] | [17] | [18]

COC(=O)Nc1nc2ccc(Sc3ccccc3)cc2[nH]1
inactive: [1] | [3] | [4] | [5] | [6] | [7] | [8] | [9] | [10] | [11] | [12] | [13] | [14] | [15] | [16] | [17] | [18]

COc1cccc(N(C)C(=S)Oc2ccc3c(c2)CCCC3)n1
inactive: [2] | [5] | [7] | [8] | [9] | [10] | [11] | [12] | [13] | [15] | [16] | [19] | [18]

CNNCc1ccc(C(=O)NC(C)C)cc1
inactive: [2] | [3] | [20] | [5] | [6] | [7] | [8] | [9] | [10] | [11] | [12] | [13] | [14] | [15] | [16] | [19] | [17] | [18]

O=c1oc2c(O)c(O)cc3c(=O)oc4c(O)c(O)cc1c4c23
active: [8] 2 µM | [14] 1.41 µM | [18] 0.757 µM
inactive: [1] | [16]

CCCCCCNC(=O)n1cc(F)c(=O)[nH]c1=O
active: [5] 16.9 µM

CCOc1cc(N)c(Cl)cc1C(=O)NCC1CN(Cc2ccc(F)cc2)CCO1 (centres undefined)
active: [1] 3.98 µM | [3] 12 µM | [5] 12 µM | [6] 10.7 µM | [7] 4.47 µM | [8] 11.2 µM | [9] 11.2 µM | [10] 7.08 µM | [11] 5.62 µM | [12] 10 µM | [13] 2.82 µM | [14] 11.2 µM | [15] 6.01 µM | [16] 3.16 µM | [18] 13.5 µM

N[C@@H](Cc1ccc(O)c(O)c1)C(=O)O
inactive: [2] | [3] | [4] | [20] | [5] | [6] | [15] | [19] | [17] | [18]

CC(C)(C)C(=O)OCOP(=O)(COCCn1cnc2c(N)ncnc21)OCOC(=O)C(C)(C)C
inactive: [3] | [4] | [5] | [10] | [15] | [19] | [17]

COC(=O)Nc1nc2ccc(C(=O)c3ccccc3)cc2[nH]1
inactive: [1] | [2] | [3] | [4] | [5] | [7] | [8] | [9] | [10] | [11] | [12] | [13] | [14] | [15] | [16] | [17]

CN(Cc1cc(Br)cc(Br)c1N)C1CCCCC1
inactive: [1] | [2] | [3] | [4] | [5] | [6] | [7] | [10] | [11] | [12] | [13] | [15] | [16] | [19] | [17] | [18]

CN1CCCC(n2nc(Cc3ccc(Cl)cc3)c3ccccc3c2=O)CC1 (centres undefined)
inactive: [2] | [3] | [5] | [9] | [11] | [12] | [13] | [15] | [19] | [17] | [18]

CCOC(=O)c1ccc(OC(=O)CCCCCN=C(N)N)cc1
inactive: [2] | [3] | [4] | [5] | [6] | [7] | [8] | [9] | [10] | [11] | [12] | [13] | [15] | [19] | [17] | [18]

CC(N)C12CC3CC(CC(C3)C1)C2 (centres undefined)
active: [20] 12 µM | [8] 5.62 µM
inactive: [1] | [4] | [7] | [11] | [12] | [13] | [15] | [19] | [18]

CNCC[C@H](Oc1cccc2ccccc12)c1cccs1
active: [1] 11.2 µM | [8] 10 µM | [14] 8.91 µM
inactive: [4] | [5] | [19]

O=C(O)c1cc(=O)[nH]c(=O)[nH]1
inactive: [1] | [3] | [4] | [20] | [5] | [6] | [7] | [8] | [9] | [10] | [11] | [12] | [13] | [14] | [15] | [16] | [19] | [17] | [18]

C1CCC(C(CC2CCCCN2)C2CCCCC2)CC1 (centres undefined)
active: [1] 11.2 µM | [3] 15.1 µM | [7] 10 µM | [8] 7.94 µM | [10] 11.2 µM | [11] 12.6 µM | [12] 11.2 µM | [13] 10 µM | [14] 8.91 µM | [19] 15.1 µM | [17] 12 µM | [18] 13.5 µM
inactive: [15]

CCCCOc1ccc(CC(=O)NO)cc1
active: [1] 2.24 µM | [2] 4.05 µM | [20] 3.61 µM | [5] 2.56 µM | [8] 4.47 µM | [10] 4.47 µM | [11] 2.24 µM | [12] 3.98 µM | [13] 1.41 µM | [14] 2.82 µM | [15] 2.56 µM

Cc1oc(=O)oc1CN1CCN(c2cc3c(cc2F)c(=O)c(C(=O)O)c2n3C(C)S2)CC1 (centres undefined)
inactive: [19]
active: [1] 12.6 µM | [7] 11.2 µM | [8] 10 µM | [9] 6.31 µM | [10] 8.91 µM | [11] 8.91 µM | [12] 7.94 µM | [13] 8.91 µM | [14] 6.31 µM | [16] 11.2 µM

COc1cc2c(Nc3ccc(Br)cc3F)ncnc2cc1OCC1CCN(C)CC1
active: [1] 3.16 µM | [7] 0.447 µM | [8] 3.98 µM | [9] 6.31 µM | [10] 1 µM | [11] 1.41 µM | [12] 1.12 µM | [13] 3.16 µM | [14] 3.55 µM | [16] 3.98 µM | [17] 2.13 µM | [18] 5.36 µM
inactive: [5] | [19]

Oc1c(Cl)cc(Cl)c2cccnc12
active: [1] 11.2 µM | [7] 8.91 µM | [8] 10 µM | [10] 8.91 µM | [11] 12.6 µM
inactive: [2] | [4] | [19]

Cc1ncc([N+](=O)[O-])n1CCO
inactive: [1] | [2] | [3] | [4] | [5] | [7] | [8] | [9] | [10] | [11] | [12] | [13] | [14] | [15] | [16] | [17] | [18]

C[C@@H](NCCCc1cccc(C(F)(F)F)c1)c1cccc2ccccc12
active: [3] 13.5 µM | [4] 15.1 µM | [20] 10.7 µM | [5] 13.5 µM | [6] 10.7 µM | [7] 7.94 µM | [8] 3.55 µM | [9] 11.2 µM | [10] 10 µM | [12] 8.91 µM | [14] 4.47 µM | [16] 11.2 µM | [18] 10.7 µM
inactive: [15]

CCn1cc(C(=O)O)c(=O)c2cc(F)c(N3CCN(C)CC3)cc21
inactive: [2] | [3] | [4] | [9] | [15] | [19] | [17] | [18]

CCn1cc(C(=O)O)c(=O)c2cc(F)c(N3CCNCC3)cc21
inactive: [1] | [2] | [4] | [20] | [6] | [7] | [9] | [10] | [11] | [15] | [16]

O=C(O)c1cn(C2CC2)c2cc(N3CCNCC3)c(F)cc2c1=O
inactive: [1] | [7] | [10]

CCc1cc(C(N)=S)ccn1
inactive: [1] | [2] | [3] | [5] | [6] | [7] | [8] | [9] | [10] | [11] | [12] | [13] | [14] | [15] | [16] | [19] | [17] | [18]

CCOC(=O)c1ccc(C#Cc2ccc3c(c2)C(C)(C)CCS3)nc1
inactive: [2] | [3] | [4] | [6] | [7] | [8] | [9] | [12] | [15] | [19] | [18]

CNC(=O)c1cc(Oc2ccc(NC(=O)Nc3ccc(Cl)c(C(F)(F)F)c3)cc2)ccn1
active: [2] 10.7 µM | [3] 10.7 µM | [5] 12 µM | [6] 15.1 µM | [8] 11.2 µM | [9] 10 µM | [10] 10 µM | [11] 10 µM

COc1c(N2CCNC(C)C2)c(F)cc2c(=O)c(C(=O)O)cn(C3CC3)c12 (centres undefined)
inactive: [1] | [2] | [4] | [5] | [6] | [7] | [8] | [9] | [10] | [12] | [14] | [16] | [19] | [17]

COc1cc([C@@H]2c3cc4c(cc3[C@H](O)[C@H]3COC(=O)[C@H]23)OCO4)cc(OC)c1OC
active: [1] 3.55 µM | [6] 13.5 µM | [8] 3.16 µM | [10] 10 µM | [11] 8.91 µM | [13] 8.91 µM | [14] 2.82 µM | [16] 2.51 µM | [17] 9.53 µM | [18] 4.26 µM
inactive: [15]
